This is part of a sample that, as a whole, favours compounds with a hit. Of some 79,000 tested, about 15% had one in any assay. Active and inactive are the calls of the source. Cut-off read from the data, not from the text of the source: active = growth inhibition above about 70%; inactive = the rest.
Experiments:
[1] = NCI Yeast Anticancer Drug Screen. Data for the rad52 strain (AID 147);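 note: 0% = growth of vehicle-treated control cultures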; details: S. cerevisiae rad52 mutant growth inhibition, stronger effect = higher value
Method in brief: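 Yeast strain carrying a DNA damage repair alteration was exposed to test compounds. Growth inhibition was measured relative to vehicle-treated controls.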

[2] = NCI Yeast Anticancer Drug Screen. Data for the wt1 strain (AID 149);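 note: 0% = growth of vehicle-treated wt1 cultures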; details: S. cerevisiae wt1 strain (SPY 50644) growth inhibition, stronger effect = higher value
Method in brief: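 Compounds are added to wt1 yeast cultures. Growth is then measured. Inhibition is expressed relative to vehicle-treated controls.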

[3] = NCI Yeast Anticancer Drug Screen. Data for the rad50EPP+ strain (AID 151);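 note: 0% = growth of vehicle-treated control cultures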; details: S. cerevisiae rad50 mutant strain, stronger effect = higher value
Method in brief: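 Yeast strain carrying rad50 alteration (rad50EPP+) exposed to compounds; growth inhibition measured relative to vehicle-treated controls.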

[4] = NCI Yeast Anticancer Drug Screen. Data for the mgt1 strain (AID 153); details: S. cerevisiae mgt1 mutant growth inhibition, stronger effect = higher value
Method in brief: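 Yeast mgt1 strain (DNA repair/cell-cycle alteration panel) exposed to compounds; growth inhibition measured relative to vehicle-treated controls.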

[5] = NCI Yeast Anticancer Drug Screen. Data for the rad50 strain (AID 155);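 note: 0% = growth of vehicle-only cultures of the same strain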; details: S. cerevisiae rad50 strain growth inhibition, stronger effect = higher value
Method in brief: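 Inhibition values express reduced yeast growth in compound-treated cultures relative to vehicle-treated controls.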

[6] = NCI Yeast Anticancer Drug Screen. Data for the mec2-1 strain (AID 157); details: S. cerevisiae mec2-1 strain, stronger effect = higher value
Method in brief: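 mec2-1 yeast strain, carrying an alteration in DNA damage repair or cell cycle control, was exposed to compounds; growth inhibition was measured relative to vehicle-treated controls.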

[7] = NCI Yeast Anticancer Drug Screen. Data for the sgs1 mgt1 strain (AID 161);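 note: 0% = growth of cultures given vehicle only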; details: S. cerevisiae sgs1 mgt1 strain, stronger effect = higher value
Method in brief: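 Compounds are added to genetically altered yeast, and growth is compared with cultures given vehicle alone to give percent inhibition.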

[8] = NCI Yeast Anticancer Drug Screen. Data for the CLN2oe strain (AID 163);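 note: 0% = growth of vehicle-only control cultures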; details: S. cerevisiae CLN2oe strain, stronger effect = higher value
Method in brief: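 Yeast cells carrying a defined cell-cycle control alteration were exposed to test compounds. Growth inhibition was scored against vehicle-treated control cultures.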

[9] = NCI Yeast Anticancer Drug Screen. Data for the cln2 rad14 strain (AID 165);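 note: 0% = growth equal to vehicle treated cultures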; details: S. cerevisiae cln2 rad14 strain, stronger effect = higher value
Method in brief: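 Yeast carrying cln2 and rad14 alterations (cell cycle control and DNA damage repair) were exposed to compounds. Growth inhibition was measured against vehicle-treated controls.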

[10] = NCI Yeast Anticancer Drug Screen. Data for the bub3 strain (AID 167); details: S. cerevisiae bub3 mutant strain, stronger effect = higher value
Method in brief: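 Steps: expose the mutant yeast strain to compound; grow alongside vehicle-treated cultures; measure growth; express inhibition against the vehicle cultures.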

[11] = NCI Yeast Anticancer Drug Screen. Data for the wt2 strain (AID 169);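 note: 0% = growth of vehicle-treated yeast cultures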; details: S. cerevisiae wt2 strain growth inhibition, stronger effect = higher value
Method in brief: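 Yeast cells were exposed to test compounds, and growth inhibition was measured relative to vehicle-treated controls.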

[12] = NCI Yeast Anticancer Drug Screen. Data for the mlh1 strain (AID 171);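 note: 0% = growth of vehicle-treated control cultures of the same strain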; details: S. cerevisiae mlh1 strain growth inhibition, stronger effect = higher value
Method in brief: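 Yeast carrying a defined genetic alteration in DNA damage repair or cell cycle control were exposed to test compounds. Growth inhibition was measured relative to vehicle-treated controls.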

[13] = NCI Yeast Anticancer Drug Screen. Data for the sgs1 strain (AID 173);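 note: 0% = growth of vehicle-only control cultures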; details: S. cerevisiae sgs1 mutant, stronger effect = higher value
Method in brief: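 Yeast mutant strains carrying defined defects in DNA damage repair or cell cycle control were exposed to test compounds. Growth inhibition was scored against vehicle-treated controls.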

[14] = NCI Yeast Anticancer Drug Screen. Data for the mlh1 rad18 strain (AID 175); details: S. cerevisiae mlh1 rad18 strain growth inhibition, stronger effect = higher value
Method in brief: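 Growth inhibition of the yeast strain was measured after compound exposure and expressed relative to vehicle-treated controls. The strain carries defined defects in DNA damage repair.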

[15] = NCI Yeast Anticancer Drug Screen. Data for the rad18 strain (AID 177); details: S. cerevisiae rad18 mutant growth inhibition, stronger effect = higher value
Method in brief: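 Yeast carrying a defined DNA damage repair alteration were exposed to compounds. Growth inhibition was expressed relative to vehicle-treated controls.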

[16] = NCI Yeast Anticancer Drug Screen. Data for the rad14 strain (AID 159);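 note: 0% = growth of vehicle-treated control cultures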; details: S. cerevisiae rad14 strain growth inhibition, stronger effect = higher value
Method in brief: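 A mutant yeast strain defective in DNA damage repair is treated with compound; inhibition of its growth is scored against untreated, vehicle-exposed cultures.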

[17] = at 5.0 µM (retest, dose inferred, filed as 0.5)
[18] = at 50.0 µM (retest, dose inferred, filed as 5.0)

Measured: growth inhibition

CCCCCCCCCCCCCCCCCCNC
inactive: [1]; at 1.2 µM 15% | [1]; at 3.7 µM -4% | [1]; at 11.0 µM 0% | [1]; at 33.0 µM 14% | [2]; at 1.2 µM 5% | [2]; at 3.7 µM 17% | [2]; at 11.0 µM 12% | [2]; at 33.0 µM 15% | [3]; at 1.2 µM 14% | [3]; at 3.7 µM 10% | [3]; at 11.0 µM 8% | [3]; at 33.0 µM 48% | [4]; at 1.2 µM 17% | [4]; at 3.7 µM 25% | [4]; at 11.0 µM 21% | [4]; at 33.0 µM 26% | [5]; at 1.2 µM -10% | [5]; at 3.7 µM 1% | [5]; [17] 34% | [5]; at 11.0 µM -2% | [5]; at 33.0 µM 17% | [5]; at 50.0 µM 68.5% | [6]; at 1.2 µM 14% | [6]; at 3.7 µM 3% | [6]; [17] 50% | [6]; at 11.0 µM -3% | [6]; at 33.0 µM 18% | [6]; at 50.0 µM 69% | [7]; [17] -6% | [8]; at 1.2 µM 13% | [8]; at 3.7 µM 19% | [8]; at 11.0 µM 2% | [8]; at 33.0 µM -4% | [9]; [17] 32% | [9]; at 50.0 µM 8.1% | [10]; at 1.2 µM 12% | [10]; at 3.7 µM 15% | [10]; [17] 50% | [10]; at 11.0 µM 32% | [10]; at 33.0 µM 20% | [11]; at 1.2 µM -35% | [11]; at 3.7 µM -17% | [11]; at 11.0 µM -40% | [11]; at 33.0 µM -24% | [12]; at 1.2 µM -26% | [12]; at 3.7 µM -10% | [12]; at 11.0 µM -8% | [12]; at 33.0 µM -40% | [13]; at 1.2 µM -9% | [13]; at 3.7 µM -27% | [13]; at 11.0 µM -27% | [13]; at 33.0 µM -16% | [14]; [17] 41% | [14]; at 50.0 µM 61.3% | [15]; at 1.2 µM 17% | [15]; at 3.7 µM 7% | [15]; at 11.0 µM 7% | [15]; at 33.0 µM 18%
active: [1]; at 100.0 µM 95% | [2]; at 100.0 µM 86% | [3]; at 100.0 µM 89% | [4]; at 100.0 µM 96% | [5]; [18] 90% | [5]; at 100.0 µM 87% | [6]; [18] 95% | [6]; at 100.0 µM 96% | [7]; [18] 97% | [7]; at 50.0 µM 81.2% | [8]; at 100.0 µM 77% | [9]; [18] 92% | [10]; [18] 96% | [10]; at 50.0 µM 87.1% | [10]; at 100.0 µM 94% | [11]; at 100.0 µM 82% | [12]; at 100.0 µM 70% | [13]; at 100.0 µM 87% | [14]; [18] 94% | [15]; at 100.0 µM 88%

CCC(=O)OCCn1c2nc(=O)[nH]c(=O)c-2nc2cc(C)c(C)cc21
active: [3]; at 33.0 µM 73% | [3]; at 100.0 µM 88% | [7]; [18] 91% | [11]; at 33.0 µM 85% | [11]; at 100.0 µM 93% | [12]; at 100.0 µM 86% | [13]; at 33.0 µM 83% | [13]; at 100.0 µM 94%
inactive: [1]; at 1.2 µM -10% | [1]; at 3.7 µM -12% | [1]; at 11.0 µM -5% | [1]; at 33.0 µM 0% | [1]; at 100.0 µM 0% | [2]; at 1.2 µM 8% | [2]; at 3.7 µM -4% | [2]; at 11.0 µM 4% | [2]; at 33.0 µM 7% | [2]; at 100.0 µM 11% | [3]; at 1.2 µM -1% | [3]; at 3.7 µM -13% | [3]; at 11.0 µM 24% | [5]; at 1.2 µM -57% | [5]; at 3.7 µM -17% | [5]; [17] 3% | [5]; at 11.0 µM -9% | [5]; at 33.0 µM 15% | [5]; [18] 10% | [5]; at 50.0 µM 33.3% | [5]; at 100.0 µM 44% | [6]; at 1.2 µM -2% | [6]; at 3.7 µM -3% | [6]; [17] 3% | [6]; at 11.0 µM -2% | [6]; at 33.0 µM -4% | [6]; [18] 14% | [6]; at 50.0 µM 42.9% | [6]; at 100.0 µM -1% | [16]; at 1.2 µM 3% | [16]; at 3.7 µM 0% | [16]; at 11.0 µM 23% | [16]; at 33.0 µM 14% | [16]; at 100.0 µM -3% | [7]; [17] 2% | [7]; at 50.0 µM 57.5% | [8]; at 1.2 µM -7% | [8]; at 3.7 µM -5% | [8]; at 11.0 µM -3% | [8]; at 33.0 µM -5% | [8]; at 100.0 µM -2% | [9]; [17] -1% | [9]; [18] 3% | [9]; at 50.0 µM 19.9% | [10]; at 1.2 µM -7% | [10]; at 3.7 µM -4% | [10]; [17] -2% | [10]; at 11.0 µM -5% | [10]; at 33.0 µM 5% | [10]; [18] 10% | [10]; at 50.0 µM 3.15% | [10]; at 100.0 µM 35% | [11]; at 1.2 µM -8% | [11]; at 3.7 µM -1% | [11]; at 11.0 µM 20% | [12]; at 1.2 µM -11% | [12]; at 3.7 µM -6% | [12]; at 11.0 µM -5% | [12]; at 33.0 µM 65% | [13]; at 1.2 µM -15% | [13]; at 3.7 µM -7% | [13]; at 11.0 µM 21% | [14]; [17] 5% | [14]; [18] 29% | [14]; at 50.0 µM 21.1%

— PubChem BioAssay (NCI)
